# Bioassay records as filed in PubChem.
# PLK1 inh: inhibitors of human PLK1 kinase. inhibition, % at 10 µM. P53350. recombinant PLK1 kinase, TR-FRET peptide phosphorylation. hit rate 0.53% among 97,000;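 active = inhibition of 50% or more in the single-concentration screen; inactive = inhibition below 50%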
# CYP2C9 inhib: inhibitors of human CYP2C9. inhibition, % at 5 µM. P11712. hit rate 20% among 96,000. CYP2C9 Supersomes, luciferin-H conversion, luminescence;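 active = blocking of liver enzyme CYP2C9 beyond about 50% at 5 µM, limit read from the data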
# Target sequence (P11712 whole entry, looked up): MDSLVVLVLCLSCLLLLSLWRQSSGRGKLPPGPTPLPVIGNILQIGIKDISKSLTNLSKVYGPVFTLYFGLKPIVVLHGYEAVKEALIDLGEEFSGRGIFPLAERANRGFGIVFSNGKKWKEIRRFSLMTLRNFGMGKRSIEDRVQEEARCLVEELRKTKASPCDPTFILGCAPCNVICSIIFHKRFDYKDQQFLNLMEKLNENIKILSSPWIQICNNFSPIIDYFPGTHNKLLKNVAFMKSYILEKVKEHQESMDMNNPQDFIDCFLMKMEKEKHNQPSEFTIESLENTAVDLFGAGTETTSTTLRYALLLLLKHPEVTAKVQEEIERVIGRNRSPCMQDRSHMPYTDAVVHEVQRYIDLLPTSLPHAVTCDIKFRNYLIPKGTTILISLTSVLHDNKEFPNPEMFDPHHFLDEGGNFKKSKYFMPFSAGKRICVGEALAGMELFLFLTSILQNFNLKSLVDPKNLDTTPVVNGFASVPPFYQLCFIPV
# PLK1 PBD inh: inhibitors of human Plk1 polo box domain binding; P53350; Plk1 PBD phosphopeptide binding, fluorescence polarization; inhibition, %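 (tested at about 20 µM)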; hit rate 0.13% among 97,000; in the data active = inhibition above about 34%, passing the limit was not always enough
# CYP2C19 activ: cytochrome P450 2C19 (human) activation. activation factor at 5 µM. recombinant CYP2C19, luciferin-H EGE luminescence; hits give high values; 0 = fully inhibited enzyme, 1 = untreated enzyme. 96,000 tested, under 10 active;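 active = activation factor of at least 2 at 5 µM in the primary screen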
# CYP2C19 inhib: blocks human cytochrome P450 2C19; P33261; CYP2C19 Supersomes, luciferin-H EGE luminescence, 30 min; inhibition, % at 5 µM; hit rate 21% among 96,000;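 active = CYP2C19 inhibition above a set limit at 5 µM in the primary screen, cut at about 50% in these data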
# CYP2C9 act: increases human cytochrome P450 2C9 activity; P11712; recombinant CYP2C9, luciferin-H conversion, luminescence; hits give high values; factor 1 = untreated enzyme, 0 = blocked; activation factor at 5 µM; hit rate 1.4% among 96,000;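 active = activation factor of 2 or more for CYP2C9 at a 5 µM dose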
# A number is an active result; - = inactive; . = not tested or not shown. In the library only some 28% were active in any assay of this set; here they are far more common.
SMILES,PLK1 inh,CYP2C9 inhib,PLK1 PBD inh,CYP2C19 activ,CYP2C19 inhib,CYP2C9 act
CC1CCCC(C)N1C(=O)CSc1nnc(-c2c[nH]c3ccccc23)o1 (stereo not given),-,-,-,-,-,-
O=c1[nH]n(-c2ccc(Cl)cc2)c(=O)c(Cl)c1Cl,-,-,-,-,-,-
COc1cc(OC)cc(C(=O)NCc2n[nH]c(=S)n2-c2ccccc2)c1,-,-,-,-,64.4,-
Cc1c(NS(=O)(=O)c2ccc3c(c2)CCN3C(=O)C2CC2)c(=O)n(-c2ccccc2)n1C,-,-,-,-,-,-
O=c1c(Cl)c(NCCO)ncn1-c1ccccc1,-,.,-,.,.,.
CC(CCc1ccccc1)NC(=O)C(Cc1ccccc1)NS(=O)(=O)c1cccs1 (stereo not given),-,79.4,-,-,75.8,-
O=c1oc2cc(Oc3ccc(C(F)(F)F)cc3[N+](=O)[O-])ccc2c2c1CCCC2,-,.,-,.,.,.
COCCN(C(=O)Cc1cccs1)c1nnc(-c2ccncc2)s1,-,73.2,-,-,97.5,-
COc1ccc(OC)c(/C=N/N(C)c2ccccc2)c1,-,55.5,-,-,66.6,-
C=CCOC(=O)c1[nH]c2c(c1C)C(=O)CC(c1cc(OC)c(OC)c(OC)c1)C2 (stereo not given),.,87,.,-,61,-
COc1cc(NC(=O)c2nccnc2C(=O)O)cc(OC)c1,-,-,-,-,-,-
O=C(NCCCN1CCOCC1)c1ccc(Cl)s1,-,-,-,-,-,-
COc1ccc(C(O)CNc2ccc(C)cc2)cc1 (stereo not given),-,-,-,-,92,-
COCCNC(=O)CN(c1cccc(OC)c1)S(=O)(=O)c1ccc(C)cc1,.,-,.,-,76.0,-
O=C(Nc1nccs1)c1ccc(CSc2nnnn2-c2ccccc2)cc1,-,92,-,-,92,-
COc1ccc(NC(=O)O/N=C2/CCCc3ccc(OC)cc32)cc1,-,62,-,-,-,-
COc1cc(NC(=O)Cn2c(-c3cncs3)nc3ccccc32)cc(OC)c1OC,-,56,-,-,-,-
CC(C)(C)NC(=O)c1sccc1C(=O)O,-,.,-,.,.,.
CCc1cc(-c2n[nH]c(=S)n2-c2ccccc2C)cs1,-,52,-,-,-,-
C=CCn1c(SCC(=O)Nc2ccc3c(c2)OCO3)nnc1-c1ccccc1O,-,-,-,-,-,-
Cc1cc(=O)oc2ccc(OCC(=O)N(Cc3ccc(F)cc3)Cc3ccco3)cc12,-,89,-,-,86,-
Cc1occc1-c1nnc(SCC(=O)NCc2cccs2)n1CC1CCCO1 (stereo not given),-,-,-,-,-,-
Cn1c(SCC(=O)Nc2ccc(N3CCOCC3)c(Cl)c2)nnc1-c1ccccc1,-,.,-,.,.,.
COc1ccccc1OCCC(=O)OCCN1C(=O)c2ccccc2C1=O,-,-,-,-,56.1,-
Cc1cc(C)n(-c2nnc(C)c(=O)[nH]2)n1,-,-,-,-,-,-
CCn1c(SCC(=O)c2ccc(O)c(O)c2)nnc1-c1ccccc1,-,-,-,-,98,-
COc1ccc(C2C(C#N)=C(/N=C/N3CCN(C)CC3)OC3=C2C(=O)CC(C)(C)C3)cc1 (stereo not given),-,53,-,-,51,-
Cc1ccc2c(c1)[nH]c1c(=O)n(Cc3ccccn3)cnc12,-,-,-,-,-,-
Cc1ccc(-n2c(-c3cccnc3)n[nH]c2=S)c(C)c1,-,-,-,-,-,-
COCC(=O)N1CCCc2ccccc21,-,-,-,-,-,-
